# Measured values reported in PubChem BioAssay (NCATS).
# Results filed as inconclusive are left out. A call without a number means that no potency is given here. Unmarked numbers belong to inactive results. Activity calls are given as the source filed them. Unless noted, the call rests on the fitted dose curve.
# Experiments:
# [1] = Primary qHTS for inhibitors of SARS-S pseudo-typed particle cell entry (AID 1479145); further: nearly all actives have a fitted effect of over 45% in size; further: potency means the concentration at half of the fitted maximal effect; on activity change, negative = inhibition: series mostly up to about 57 µM
# [2] = Primary qHTS for Huh7 cytotoxicity: counterscreen for inhibitors of MERS-S pseudotyped particle cell entry (AID 1479147)
# [3] = Primary qHTS for Vero E6 cytotoxicity: counterscreen for inhibitors of SARS-S pseudo-typed particle cell entry (AID 1479150)
# [4] = Primary qHTS for inhibitors of MERS-S pseudo-typed particle cell entry (AID 1479149); further: nearly all actives have a fitted effect of over 60% in size; further: potency means the concentration at half of the fitted maximal effect; on activity change, negative = inhibition: series mostly up to about 57 µM
# [5] = Primary qHTS for inhibitors of La Crosse Virus (LACV) - induced cell death in SH-SY5Y cells (AID 1508616; active means well fitted inhibition curve with a large enough effect;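 further: top concentration of the series differs between compounds; higher means more rescue of cells from virus-induced death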)
# Outline: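 SH-SY5Y, 6000 cells/well; cpd via pin tool in DMSO; LACV 0.01 MOI; 6 d 37C 5% CO2; ATPLite, 5 min RT; luminescence normalized to ±virus DMSO controls.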
# [6] = Primary qHTS for small molecule stabilizers of the endoplasmic reticulum resident proteome: Secreted ER Calcium Modulated Protein (SERCaMP) assay (AID 1508630; active means well fitted inhibition curve with a large enough effect)
# Outline: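 The SH-SY5Y reporter protocol was run at 3 concentrations up to 38.3 uM (primary) or 11 concentrations (follow-up): 16 h compound, 100 nM thapsigargin for 4 h, then extracellular luciferase luminescence.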
smiles,measurement,setting,value
CO[C@@H]1[C@@H](OC(N)=O)[C@@H](O)[C@H](Oc2ccc3c(O)c(NC(=O)c4ccc(O)c(CC=C(C)C)c4)c(=O)oc3c2C)OC1(C)C,Potency,[1],inactive
same,Potency,[2],inactive
same,Potency,[3],inactive
CCn1cc(C(=O)O)c(=O)c2cnc(N3CCCC3)nc21,"activity change, negative = inhibition",[1],-4.52% [at 11.4 µM]
same,outcome,[2],inactive [at 11.4 µM]
same,outcome,[4],inactive [at 11.4 µM]
same,outcome,[3],inactive [at 11.4 µM]
CCCNC(C)C(=O)Nc1ccccc1C (stereo not drawn),Potency,[1],inactive
same,Potency,[2],inactive
same,Potency,[4],inactive
same,Potency,[3],inactive
CCOC(=O)c1ccccc1O,Potency,[1],inactive
same,Potency,[2],inactive
same,Potency,[4],inactive
same,Potency,[3],inactive
CCn1cc(C(=O)O)c(=O)c2cc(F)c(N3CCNC(C)C3)c(F)c21 (stereo not drawn),Potency,[1],inactive
same,Potency,[2],inactive
same,Potency,[3],inactive
CC[N+](C)(CC)CCOC(=O)C1c2ccccc2Oc2ccccc21,Potency,[1],inactive
same,Potency,[2],inactive
same,Potency,[4],inactive
same,Potency,[3],inactive
O=S(=O)(O)c1ccc(O)cc1,Potency,[1],inactive
same,Potency,[2],inactive
same,Potency,[4],inactive
same,Potency,[3],inactive
CCCc1ccc(OCC(=O)N2CCN(C(=O)COc3ccc(CCC)cc3OC)CC2)c(OC)c1,Potency,[1],inactive
same,Potency,[2],inactive
same,Potency,[3],inactive
NC(N)=NC(=O)Cc1c(Cl)cccc1Cl,Potency,[1],inactive
same,Potency,[2],inactive
same,Potency,[3],inactive
CCN(CC)C(=O)/C(C#N)=C/c1cc(O)c(O)c([N+](=O)[O-])c1,Potency,[1],inactive
same,Potency,[2],inactive
same,Potency,[4],inactive
same,Potency,[3],inactive
O=C(O)c1cccnc1,Potency,[1],inactive
same,Potency,[2],inactive
same,Potency,[4],inactive
same,Potency,[3],inactive
C[C@]12CCC(=O)C=C1CC[C@@H]1[C@@H]2[C@@H](O)C[C@@]2(C)[C@H]1CC[C@]2(O)C(=O)COC(=O)CCC(=O)O,Potency,[1],inactive
same,Potency,[2],inactive
same,Potency,[4],inactive
same,Potency,[3],inactive
Cc1oc(=O)oc1CN1CCN(c2cc3c(cc2F)c(=O)c(C(=O)O)c2n3C(C)S2)CC1 (stereo not drawn),Potency,[1],inactive
same,Potency,[2],inactive
same,Potency,[4],inactive
same,Potency,[3],inactive
Cc1cc(C)nc(NS(=O)(=O)c2ccc(N)cc2)n1,Potency,[1],inactive
same,Potency,[2],inactive
same,Potency,[4],inactive
same,Potency,[3],inactive
Cc1cc(OI)c(C(C)C)cc1-c1cc(C(C)C)c(OI)cc1C,Potency,[1],inactive
same,Potency,[2],inactive
same,Potency,[3],inactive
CO/N=C(\C(=O)N[C@@H]1C(=O)N2C(C(=O)O)=C(C[N+]3(C)CCCC3)CS[C@H]12)c1csc(N)n1,Potency,[1],inactive
same,Potency,[2],inactive
same,Potency,[4],inactive
same,Potency,[3],inactive
C[C@H](NC(CCc1ccccc1)C(=O)O)C(=O)N1CCC[C@H]1C(=O)O (stereo partly drawn),Potency,[1],inactive
same,Potency,[2],inactive
same,Potency,[3],inactive
C=C1[C@H](CO)[C@@H](O)C[C@@H]1n1cnc2c(=O)[nH]c(N)nc21,Potency,[2],inactive
same,Potency,[4],inactive
same,Potency,[3],inactive
COCCOC(=O)C1=C(C)NC(C)=C(C(=O)OC(C)C)C1c1cccc([N+](=O)[O-])c1 (stereo not drawn),Potency,[1],inactive
same,Potency,[2],inactive
same,Potency,[3],inactive
O=c1c(C2CC(c3ccc(-c4ccc(Br)cc4)cc3)Cc3ccccc32)c(O)sc2ccccc12 (stereo not drawn),Potency,[1],25.1 µM (active)
same,Potency,[2],inactive
same,outcome,[5],inactive
same,Potency,[6],inactive
Clc1cccc(Cl)c1NC1=NCCN1,Potency,[2],inactive
same,Potency,[4],inactive
same,Potency,[3],inactive
CCCCCCNC(=O)n1cc(F)c(=O)[nH]c1=O,Potency,[2],inactive
same,Potency,[4],5.01 µM (active)
same,Potency,[3],inactive
C[C@@H]1O[C@@H]1P(=O)(O)O,Potency,[2],inactive
same,Potency,[4],inactive
same,Potency,[3],inactive
CCCCC[C@H](O)/C=C/[C@@H]1[C@H]2C/C(=C/CCCC(=O)O)O[C@H]2C[C@H]1O,Potency,[2],inactive
same,Potency,[4],inactive
same,Potency,[3],inactive
CC(C(=O)O)c1cccc(Oc2ccccc2)c1 (stereo not drawn),Potency,[1],inactive
same,Potency,[2],inactive
same,Potency,[3],inactive
Oc1ccccc1,Potency,[2],inactive
same,Potency,[4],inactive
same,Potency,[3],inactive
CC(C(=O)O)c1ccc2c(c1)CC(=O)c1ccccc1S2 (stereo not drawn),Potency,[1],inactive
same,Potency,[2],inactive
same,Potency,[3],inactive
CC(=O)Nc1ccc(C(=O)O)cc1,Potency,[1],inactive
same,Potency,[2],inactive
same,Potency,[3],inactive
O=C(O)CCCCC1CCSS1 (stereo not drawn),Potency,[1],inactive
same,Potency,[4],inactive
same,Potency,[3],inactive
O=C(O)CCCC[C@@H]1SC[C@@H]2NC(=O)N[C@@H]21,Potency,[1],inactive
same,Potency,[2],inactive
same,Potency,[3],inactive
CC(C)(Sc1cc(C(C)(C)C)c(O)c(C(C)(C)C)c1)Sc1cc(C(C)(C)C)c(O)c(C(C)(C)C)c1,Potency,[2],inactive
same,Potency,[4],inactive
same,Potency,[3],inactive
CN1C[C@@H]2C[C@H]1CN2c1cc2c(cc1F)c(=O)c(C(=O)O)cn2C1CC1,Potency,[1],inactive
same,Potency,[2],inactive
same,Potency,[3],inactive
Nc1cc(C(Cl)=C(Cl)Cl)c(S(N)(=O)=O)cc1S(N)(=O)=O,Potency,[1],inactive
same,Potency,[2],inactive
same,Potency,[3],inactive
CCCCN(CCCC)CCCOC(=O)c1ccc(N)cc1,Potency,[1],inactive
same,Potency,[4],inactive
same,Potency,[3],inactive
Nc1ccc(S(=O)(=O)c2ccc(N)cc2)cc1,Potency,[1],inactive
same,Potency,[2],inactive
same,Potency,[3],inactive
CCN1CC(CCN2CCOCC2)C(c2ccccc2)(c2ccccc2)C1=O (stereo not drawn),Potency,[2],inactive
same,Potency,[4],inactive
same,Potency,[3],inactive
CCCCC(CC)CNC(=O)CC(C)OC(=O)CCC(=O)O (stereo not drawn),Potency,[2],inactive
same,Potency,[4],inactive
same,Potency,[3],inactive
